Data published in PubChem BioAssay AID504408 (Broad Institute, 2011).
Screen size: about 300,000 compounds; about 5,200 (1.7%) were called active. The full list was thinned out, with actives kept by preference. Unmarked numbers belong to inactive results.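 The calls were made as follows: active = mean replicate activation of at least 50% with a set share of replicates each reaching 50%; inconclusive = only one of those two conditions met; inactive = mean below 50% and too few replicates reaching it.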

Test: HSF-1 response element luciferase induction – NIH3T3-HGL cells, MG132 stress, luminescence, single point, primary screen (AID 504408);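 also: 0% = median of the neutral control wells and 100% = twice that signal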
Conditions: NIH3T3-HGL HSF-1 luciferase reporter, MG132, 8 h; at 9 µM; stronger effect = higher value; 100% = twice DMSO control signal

| SMILES | activation |
| --- | --- |
| Brc1cnc2ccccc2c1N1CCCCC1 | 4.42% |
| Cc1ccc(-c2nnn(CC(=O)N(Cc3ccco3)C(C(=O)NC(C)(C)C)c3ccncc3)n2)o1 (stereo unspecified) | 10.4% |
| O=C(Nn1c(SCc2ccc([N+](=O)[O-])cc2)nc2ccccc2c1=O)c1ccc(F)cc1 | 51.9% (active) |
| Cc1ccc(NC(=O)CN2C(=O)NC(C)(c3ccc(Cl)cc3)C2=O)c(Br)c1 (stereo unspecified) | 78.5% (active) |
| CC1CCN(C(=S)c2ccc(-c3ccc(Cl)cc3Cl)o2)CC1 | 52% (active) |
| c1ccc2[nH]c(-c3nc4ccccc4[nH]3)nc2c1 | 77.8% (active) |
| CN(C(=O)CSc1nnc(-c2c[nH]c3ccccc23)o1)C1CCS(=O)(=O)C1 (stereo unspecified) | 20.1% |
| Cc1ccc(NC(=O)CSc2nc(=O)n(CCN(C)C)c3c2CCCC3)c(C)c1 | -10.7% |
| NC1=NC(c2ccc([N+](=O)[O-])cc2)N(c2ccc(F)cc2)C(N)=N1 (stereo unspecified) | -0.817% |
| Cc1cc(=O)oc2cc(OC(C)C(=O)NCCc3ccc(S(N)(=O)=O)cc3)ccc12 (stereo unspecified) | 12.2% |
| Cc1ccc(C(=O)/C=C/Nc2ccc(S(=O)(=O)Nc3onc(C)c3C)cc2)cc1 | 2.18% |
| O=C(N/N=C/c1cc(Br)c(O)c([N+](=O)[O-])c1)C(O)(c1ccccc1)c1ccccc1 | 3.81% |
| Cc1ccc(-c2csc(NC3OC(=O)c4ccccc43)n2)cc1 (stereo unspecified) | 81.1% (active) |
| O=C(Nc1ccc(Br)cn1)c1ccc([N+](=O)[O-])cc1Cl | 69.9% (active) |
| O=C(COc1ccccc1F)Nc1nc(-c2ccccn2)cs1 | -13.1% |
| CCOC(=O)C1=C(CN2CCc3ccccc32)NC(=O)NC1c1cccc([N+](=O)[O-])c1 (stereo unspecified) | 39.3% |
| Cc1cccc(NC(=O)CSc2nc3[nH]ncc3c(=O)[nH]2)c1 | 7.39% |
| CN(C1CCS(=O)(=O)C1)S(=O)(=O)c1ccc2ccccc2c1 (stereo unspecified) | -4.34% |
| CN1CCN(C2Cc3ccc(Cl)cc3Sc3ccc(F)cc32)CC1 (stereo unspecified) | -3.39% |
| CCN(C(=O)CSc1ncnc2c1cnn2-c1ccccc1)C1CCS(=O)(=O)C1 (stereo unspecified) | -4.69% |
| CCc1ccccc1N(CC(=O)NCCSCc1ccco1)S(C)(=O)=O | 6.86% |
| COc1ccc(CCNc2cc(N3CCN(C(=O)c4ccccc4OC)CC3)ccc2[N+](=O)[O-])cc1OC | 22.3% |
| CCCCCN1CC(O)=C(c2nc(-c3ccc(Cl)cc3)cs2)C1=N | -2.24% |

| SMILES | activation |
| --- | --- |
| CCN(CC(=O)Nc1ccc(C)c(S(=O)(=O)N(C)C)c1)Cc1ccccc1 | 3.82% |
| Cc1cc(O)c(Sc2ccccc2)c(=O)o1 | -2.42% |
| O=C1CCCN1C(=O)COc1ccc([N+](=O)[O-])cc1 | -3.27% |
| Cc1ccc2cc(C)c(N3CCN(c4ccc(F)cc4)CC3)nc2c1 | 5.08% |
| CCc1c(C)sc(NC(=O)c2ccc(Br)o2)c1C(=O)OC | 64.8% (active) |
| Cc1ccc(SCC(=O)Nc2nncs2)cc1 | -2.82% |
| COc1ccc(/C=C/C(=O)NC(=S)NN2CCCCC2c2cccnc2)cc1 (stereo unspecified) | 13.9% |
| COc1ccc(/C=C(\C#N)C(=O)OCC(=O)N(C)C2CCS(=O)(=O)C2)cc1 (stereo unspecified) | -4.8% |
| CCC(=O)c1ccc(OCC(=O)OCC(=O)NC2CCCCCC2)cc1 | -11.2% |
| CCCCN(C1CCS(=O)(=O)C1)S(=O)(=O)c1ccc(C(C)C)cc1 (stereo unspecified) | 0.442% |
| COc1ccc2c(c1)CCc1c(C(=O)N3CCc4ccccc4C3)noc1-2 | 6.07% |
| CCN(Cc1ccccc1)S(=O)(=O)c1cc2c3c(c1)CCN3C(=O)CC2 | 23.7% |
| CCN(CC(=O)Nc1c(F)cccc1F)C(=O)C1CCC1 | -4.88% |
| COc1ccccc1C(=O)NC(=O)COC(=O)c1ccco1 | -0.902% |
| COc1ccc(-c2cc(C(=O)N/N=C/c3cccnc3)c3ccccc3n2)c(OC)c1 | 5.29% |
| O=C(Nn1c(-c2ccccc2)nc2ccccc2c1=O)c1ccc([N+](=O)[O-])cc1 | 19.1% |
| Cn1cc([N+](=O)[O-])c(C(=O)Nc2cnn(Cc3ccc(F)cc3)c2)n1 | 65.1% (active) |
| CC(=O)c1sc(NC(=O)CCCOc2ccccc2C)nc1C | 35.1% |
| COc1cc(OC)cc(C(=O)NNC(=O)CNC(=O)c2ccc(Br)o2)c1 | 12% |
| COc1ccccc1N1N=C(c2cccs2)CC1c1ccccc1 (stereo unspecified) | 9.62% |
| c1cnc(N2CCN(c3ccc4ccccc4n3)CC2)nc1 | 53.3% (active) |
| CCn1c(SCC(=O)Nc2ccc3c(c2)OCCO3)nnc1C(C)C | -3.33% |
| CCC(=O)NC(=Nc1nc2ccccc2s1)NC(=O)CC | 60.3% (active) |

| SMILES | activation |
| --- | --- |
| Cc1cccc(NC(=O)NC(=S)NC(=O)c2ccccc2)c1 | 13.9% |
| CCc1ccc(NC(=O)c2ccc(Cn3cc([N+](=O)[O-])cn3)cc2)cc1 | -1.45% |
| Cc1ccc(-n2nc3ccc(NC(=O)/C=C/c4ccco4)cc3n2)cc1C | 21.6% |
| Cc1nc(-c2ccc(F)cc2)c(CC(=O)Nc2cccc(S(=O)(=O)N3CCOCC3)c2)s1 | 4.29% |
| CC(OC(=O)C1CC(=O)N(Cc2ccccc2)C1)C(=O)Nc1ccccc1[N+](=O)[O-] (stereo unspecified) | 8.17% |
| Nc1scc(-c2ccncc2)c1Cl | 11.5% |
| COc1cccc(COC(=O)C2CCN(S(=O)(=O)c3ccc(Cl)cc3)CC2)c1OC | -0.23% |
| Cc1ccc(OCCNC(=O)CN2C(=O)NC3(CCCC3)C2=O)cc1 | 2.14% |
| O=C(Nc1nc(-c2ccco2)c(-c2ccco2)s1)c1ccco1 | 70.1% (active) |
| CC1(c2nnc(Cc3ccccc3)o2)CC(c2ccccc2F)=NO1 (stereo unspecified) | 4.53% |
| O=[N+]([O-])c1c(NCCO)cc(Sc2nc3ccccc3s2)c2nonc12 | 229% (active) |
| O=C(NC1CCCCCC1)c1cccnc1Sc1ccc(Cl)cc1 | -8.73% |
| COc1cc(/C=N\Nc2nc(-c3cccs3)c(NC(C)=O)s2)ccc1O | -1.06% |
| Cc1ccc(C)c(OCCC(=O)OCC(=O)c2ccc3c(c2)NC(=O)CO3)c1 | -12.3% |
| CCCOC(=O)Cc1c(O)c2ccccc2[nH]c1=O | -21.7% |
| O=C(c1cc(-c2ccco2)nc2ccccc12)N(Cc1nnc(-c2ccc(Cl)cc2)o1)C1CC1 | 16.1% |
| CCCn1c(C)cc(-c2csc(NC(=O)CCc3nc4ccccc4c(=O)[nH]3)n2)c1C | -8.73% |
| Cc1cc(C)cc(N(CC(=O)NCCSCc2ccco2)S(C)(=O)=O)c1 | 9.37% |
| [O-][n+]1ccc(OCc2ccccc2)cc1 | -6.48% |
| Cc1ccc(C)c(OCCC(=O)Nc2cccc(S(=O)(=O)N3CCCC3)c2)c1 | -4.4% |
| Cc1ccc(/C=C/C(=O)Nc2cc(S(=O)(=O)N3CCCCCC3)ccc2OCC(F)(F)F)o1 | 2.76% |
| CC(C)(C)S(=O)(=O)c1ccccc1-c1noc(-c2ccccc2)c1C(N)=O | -2.64% |
| O=C(CSc1ccc(-c2cccs2)nn1)Nc1ccccc1F | -2.98% |

| SMILES | activation |
| --- | --- |
| O=S(=O)(c1ccccc1)N1CCC(c2ccccc2)CC1 | -26.8% |
| CCNc1nc(NCC)nc(N/N=C/c2ccc(O)c(OC)c2)n1 | -8.51% |
| Clc1ccc2nc(CSc3ccccc3)cn2c1 | 70.2% (active) |
| CCc1cccc(C)c1NC(=O)COC(=O)CC1CCCC1 | 4.54% |
| CC(Sc1nn(-c2ccc(Cl)cc2)c(=S)s1)C(=O)NCC1CCCO1 (stereo unspecified) | 3.22% |
| CCNc1nc(-c2cc3ccccc3o2)cs1 | 25.2% |
| Cc1ccc(CNS(=O)(=O)CCNC(=O)c2ccccc2)cc1 | -0.388% |
| CC(=NCc1ccco1)c1c(C(F)(F)F)[nH]n(-c2nc3ccccc3s2)c1=O | -45.7% |
| Cc1cc(NC(=O)CCS(=O)(=O)c2ccc(F)cc2)no1 | -7.32% |
| COc1ccccc1/C=N/Nc1nc(C)c(C(C)=O)s1 | 55.9% (active) |
| O=C(NNC(=O)c1cc2c(s1)CCCC2)c1ccccc1 | 5.42% |
| Cc1ccsc1C(=O)N/N=C/c1ccc([N+](=O)[O-])cc1 | 59% (active) |
| O=C(NCCc1c[nH]c2ccccc12)c1cccc(Br)c1 | 7.52% |
| COc1cc(/C=N/NC(=O)c2cc(-c3ccccc3C)nc3ccccc23)cc(OC)c1O | 18.6% |
| O=C(NC1CCCC1)c1cc(-c2ccccc2)on1 | 61.2% (active) |
| O=C(NCCCN1CCCC1=O)c1cccc(S(=O)(=O)NCc2ccccc2)c1 | 18.7% |
| O=C(Nc1cc2c3c(c1)CC(=O)N3CCC2)c1ccccc1F | -11.8% |
| COc1ccc(S(=O)(=O)N2CCOC23CCN(S(=O)(=O)c2ccc([N+](=O)[O-])cc2)CC3)cc1 | 0.627% |
| COc1cc2c(cc1OC)C(C)N(S(=O)(=O)c1cnc(Cl)c(Cl)c1)CC2 (stereo unspecified) | 227% (active) |
| CCOC(=O)N1CCN(C(c2cccnc2)c2ccc3cccnc3c2O)CC1 (stereo unspecified) | 67.9% (active) |
| Cc1nn(C)c(C)c1NS(=O)(=O)c1ccc(OC(F)(F)F)cc1 | 0.0449% |
| CCN(CC(=O)Nc1cccc(S(=O)(=O)N2CCCCC2)c1)Cc1ccccc1 | 0.93% |
